# Source: PubChem (NMMLSC)
# GSH bead fluor = GSH bead compound fluorescence profile; GSH beads flow cytometry, compound fluorescence 488/530 nm; hits give high values; fluorescence (KMESF) at 10 µM; 190,000 compounds, 0.25% hits; AID 1776; in the data active = fluorescence above about 89;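 note: glutathione beads carrying GST-tagged Bcl family fusion proteins plus one bare bead set; values are compound well signal with DMSO vehicle wells as background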
# RGS4-Gao reg = human RGS4-Galphao interaction regulation. P09471. Multiplexed bead flow cytometry, RGS4-Galphao binding; actives lie on both sides. binding response (% of control), % at 10 µM. 220,000 compounds, 0.33% hits. AID 1415; in the data active = binding response below about 49% or above about 150%; inactive = in between;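 note: fluorescent Galphao activated with aluminum fluoride binding bead-coupled RGS4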
# RGS7-Gao = human RGS7-Galphao interaction regulation; P09471; Multiplexed bead flow cytometry, RGS7-Galphao binding; actives lie on both sides; binding response (% of control), % at 10 µM; 220,000 compounds, 0.35% hits; AID 1439; in the data active = binding response below about 49% or above about 150%; inconclusive = no clear call, values can overlap the other calls; inactive = in between;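 note: fluorescent Galphao held in activated GDP-AlF4 state binding bead-coupled RGS7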
# Avidin fluor = compound fluoresces at 488/530 nm on avidin beads; compound fluorescence 488/530 nm, flow cytometry; hits give high values; fluorescence (KMESF) at 10 µM; 220,000 compounds, 0.38% hits; in the data active = fluorescence above about 47
# RGS8-Gao = regulators of human RGS8-Galphao interaction; 220,000 compounds, 0.34% hits; P09471; response (percent of control binding), % at 10 µM; multiplexed bead flow cytometry, RGS8-Galphao binding; actives lie on both sides; in the data active = response below about 60% or above about 140%; inactive = in between;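 note: Galphao activated as the GDP aluminium fluoride complex binding bead-coupled RGS8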
# RGS16-Gao = RGS16-Galphao interaction regulator (human) | AID 1441 | bead-based flow cytometry RGS16-Galphao binding, fluorescence; actives lie on both sides | 220,000 compounds, 0.38% hits | binding response (% of control), % at 10 µM | O15492+P09471; call rule not given here;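 note: Galphao activated by GDP with aluminum fluoride before binding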
# Target sequence (O15492 whole entry, looked up): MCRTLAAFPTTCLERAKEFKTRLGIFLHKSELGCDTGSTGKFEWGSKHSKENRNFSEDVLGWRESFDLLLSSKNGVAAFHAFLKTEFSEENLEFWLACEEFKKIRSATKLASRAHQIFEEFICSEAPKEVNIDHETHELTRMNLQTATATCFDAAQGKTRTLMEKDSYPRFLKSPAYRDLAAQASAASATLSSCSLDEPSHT
# Target sequence (P09471 whole entry, looked up): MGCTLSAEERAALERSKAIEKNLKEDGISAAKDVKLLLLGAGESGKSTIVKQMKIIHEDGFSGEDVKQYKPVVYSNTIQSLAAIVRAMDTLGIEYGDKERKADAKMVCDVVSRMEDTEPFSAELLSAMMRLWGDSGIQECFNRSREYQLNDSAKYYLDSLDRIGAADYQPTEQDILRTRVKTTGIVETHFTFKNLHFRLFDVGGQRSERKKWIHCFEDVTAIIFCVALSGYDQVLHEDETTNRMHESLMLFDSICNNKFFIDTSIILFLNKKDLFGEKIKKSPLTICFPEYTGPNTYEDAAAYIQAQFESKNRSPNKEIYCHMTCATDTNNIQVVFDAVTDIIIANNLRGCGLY
# Numbers without * were called inactive; ? = inconclusive; / = no result shown. This is a sample that favours compounds with a hit; in the whole collection about 1.2% have one here.
SMILES,GSH bead fluor,RGS4-Gao reg,RGS7-Gao,Avidin fluor,RGS8-Gao,RGS16-Gao
O=C(Cc1ccccc1)N/N=C/c1cccs1,25,104,106,4,103,102
Cc1cccc(N2CCN(Cc3cc(=O)n4ccsc4n3)CC2)c1C,21,96,96,7,100,96
COc1ccccc1NC(=O)Cn1c(=O)n(-c2ccccc2)c(=O)c2oc3ccccc3c21,19,95,100,3,89,59
COc1ccc(CCNC(=O)CC2COc3ccccc3O2)cc1OC (stereo not drawn),26,101,107,48*,100,102
CCCNc1[nH]c(=O)n(C)c(=O)c1N=O,8,100,109,69*,102,104
CCN(CC)S(=O)(=O)C1CCS(=O)(=O)C1 (stereo not drawn),242*,82,85,4,91,55
CCOc1cc(-c2nc(C)c(C(C)=O)n2O)ccc1OCC(=O)Nc1cccc(C)c1,10,101,106,32,113,113
Cc1c(C(=O)NN)nc2ccccn12,14,99,97,5,96,101
C(=N\c1nc2ccccc2n1CCN1CCCCC1)/c1cccs1,270*,106,108,5,104,73
O=C(Nc1ccncc1)C1CCC(CNS(=O)(=O)c2cccc3nsnc23)CC1 (stereo not drawn),/,105,?,5,103,104
CS(=O)(=O)N1CCN(c2ccccc2NC(=O)c2cccs2)CC1,10,98,98,47*,99,98
Cc1ccc(-c2nc(-c3cccnc3)no2)cc1,27,102,146,56*,95,87
N=C1S/C(=C\c2cccc3ccccc23)C(=O)N1c1ccc(F)cc1,8,100,99,10,101,101
COc1ccc(/C=N/NC(=O)c2cccnc2)c(C(=O)O)c1OC,/,98,?,6,100,104
c1ccc(OCCN2CCN(Cc3nc(-c4ccc5c(c4)OCO5)no3)CC2)cc1,17,97,94,6,96,96
COC(=O)c1cn(NC(=O)Cc2ccccc2Br)c(=O)c2ccccc12,11,96,95,6,91,71
COCCCNC(=O)c1ccc(CS(=O)(=O)c2ccc(OC)cc2)o1,14,100,101,24,102,101
Cc1cccc(Cn2c(=O)c3c(nc4n3CCN4Cc3ccco3)n(C)c2=O)c1,23,101,110,56*,102,102
CCOC(=O)C1CCN(C(=O)CSc2ccc(Br)cc2)CC1,14,111,110,15,100,106
O=C1CCC(C(=O)OCC(=O)c2ccccc2)N1 (stereo not drawn),10,75,69,8,79,75
O=C(COC(=O)c1cccs1)NCC1CCCCC1,14,99,?,12,99,98
COc1ccccc1CNC(=O)Cn1cnc2ccccc2c1=O,234*,131,122,6,123,166
O=[N+]([O-])c1ccc(Cl)c(/C=N/Nc2nc(N3CCOCC3)nc(N3CCOCC3)n2)c1,61,104,92,354*,83,21
COc1ccc(NC(=O)CCNS(=O)(=O)c2ccc3c(c2)c(=O)n(C)c(=O)n3C)cc1,24,106,138,69*,100,106
Cc1cnc(C(=O)OCc2ccc(COC(=O)c3cnc(C)cn3)cc2)cn1,7,104,?,69*,100,93
SMILES,GSH bead fluor,RGS4-Gao reg,RGS7-Gao,Avidin fluor,RGS8-Gao,RGS16-Gao
Cc1csc(NC(=O)c2ccco2)n1,17,98,101,5,98,105
CCOc1ccc(C(CCc2ccccc2)NC(=O)c2ccccc2OC)cc1OCC (stereo not drawn),21,106,111,51*,103,108
COc1ccc(OCCSc2nnc(-c3ccccc3)n2N)cc1,28,104,118,63*,99,101
CC1=C(C(=O)OCC2CCCO2)C(c2ccsc2)C2=C(CC(C)(C)CC2=O)N1 (stereo not drawn),10,98,98,15,98,103
CCOc1ccc(C2=Nn3c(nnc3-c3ccccc3OC)SC2)cc1,11,99,100,10,99,99
CCC(NC(=O)NCc1cccnc1)(C(F)(F)F)C(F)(F)F,30,103,103,16,102,102
COC(=O)/C=c1\[nH]c2nnc(C)n2c1=O,/,98,?,6,100,100
N#Cc1c(-c2ccc(Cl)cc2)ccn2nc(C3CCCCC3)nc12,262*,105,105,7,103,101
CCOC(=O)C1CCCN(C2CC(=O)N(c3ccccc3)C2=O)C1 (stereo not drawn),12,94,86,10,95,96
NC(=O)NC(Cc1ccccc1)C(=O)Nc1ccc(S(N)(=O)=O)cc1 (stereo not drawn),253*,99,103,7,101,103
CCNC(=S)N(Cc1ccc2c(c1)OCO2)C1CC(=O)N(c2ccc(OC)cc2)C1=O (stereo not drawn),19,85,82,5,71,32
CCCCCCc1cc2cc(-c3nnc(-c4ccccc4OC)o3)c(=O)oc2cc1O,248*,88,93,5,102,109
CC(C)=CC(=O)OCC(=O)Nc1nc(C)c(Cl)cc1Cl,273*,101,101,8,102,108
CC(C)CCNC(=O)CN(C(=O)Cn1nnc(-c2ccccc2F)n1)c1cccc2c1CCCC2,23,20*,12*,-1,12*,0.7*
COc1ccc(/C=N/Nc2nc(Nc3ccccc3)nc(N3CCCC3)n2)cc1,24,98,125,78*,108,107
COCc1cc(=O)[nH]c2c1c(-c1ccccc1)nn2C,/,100,?,8,101,101
CCN1C(=O)S/C(=C/c2ccsc2)C1=O,26,99,106,52*,104,105
Cc1ccc(C(=O)NCc2ccccc2)cc1Br,11,100,100,5,101,102
COc1ccc(S(=O)(=O)NCc2ccc(C)cc2)cc1,263*,96,94,7,96,99
C=CCN1c2ccccc2[C@]23C[C@@H](C(=O)OC)N(C(=O)c4cccs4)C2=NC(C(=O)OC)=C(C(=O)OC)[C@H]13,/,95,?,16,100,97
CCCC(c1nnnn1Cc1cccs1)N1CCN(C2CCCC2)CC1 (stereo not drawn),19,104,150,117*,98,101
Cc1ccc(C(=O)N2CCSCC2)cc1,37,101,107,10,113,104
CCOc1ccc(-n2c(C)nc3cc(C(=O)NCCN4CCOCC4)ccc32)cc1,104*,100,96,7,101,100
